Common to all, as to assay: NCI-60 one-dose screen, 48 h (100 = growth as untreated, 0 = no growth, -100 = all killed)
Holding throughout (conditions): 10 µM unless noted

For test [1], the system named is T-47D breast.
Test [2] concerns BT-549 breast.
Test [3] relates to MDA-MB-435 melanoma.
The test system of test [4] is SW-620 colon.
For test [5], the system named is MCF7 breast.
The test system of test [6] is HCT-116 colon.
In test [7] the test system is HCC-2998 colon.
In test [8] the test system is KM12 colon.

Compounds without any hit were thinned out: in the full panel of roughly 83,000, 20% have a hit.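 Cell lines were cultured in 96-well plates, exposed to a single compound concentration, and assessed for percent growth 48 hours later.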 Unmarked numbers belong to inactive results. The source made the active and inactive calls. Rule for the calls: active = growth percent below 10; inactive = the rest.

For the molecule `Nc1c(C(=O)Nc2c(Cl)cccc2Cl)sc2nc3c(cc12)C(=O)CCC3`, the growth in test [1] is 35.7%; in test [2], 51.5%; in test [3] it was -37.7% (active); in test [4] it was 44.5%; in test [5], 19.3%; in test [6], 42.9%. Besides, the growth in test [7] was 69.1%; in test [8] it was 30.5%.
In the case of `Cc1cc(N2CCOCC2)nc(N(CCCNc2ccnc3cc(Cl)ccc23)Cc2ccco2)n1`, the growth was 35.3% in test [1]; 37.8% in test [2]; -20.1% (active) in test [3]; 21.4% in test [4]; 15.5% in test [5]; 7.37% (active) in test [6]. Besides, the growth in test [7] was 87.9%; in test [8], 33.3%.
Turning to `Cc1cccc(C)c1NCc1nc(-c2ccccc2)n[nH]1`, the growth in test [1] was 87.8%; in test [2], 94.8%; in test [3], 101%; in test [4] it was 109%; in test [5], 88.2%; in test [6], 98.7%. Further, the growth in test [7] is 101%; in test [8] it was 103%.
For the molecule `CC(=O)NC1=C(C#N)C(c2ccccc2Cl)c2c(ccc3ccccc23)O1` (stereo not given), the growth in test [1] is 62.5%; in test [2], 50%; in test [3], -11.2% (active); in test [4], 43%; in test [5], 42.1%; in test [6], 47.5%. Further, the figures for the growth in test [7] and in test [8] were 85.4% and 51.2%, respectively.
In the case of `O=C1c2ccccc2NC(c2cn(-c3ccccc3)nc2-c2cccnc2)N1Cc1ccccc1` (stereo not given), the growth is 75% in test [1]; 105% in test [2]; 108% in test [3]; 105% in test [4]; 89.3% in test [5]; 95.5% in test [6]. For the same molecule, the results for the growth in test [7] and in test [8] were 97.2% and 91.5%, respectively.
For the molecule `Cc1csc(Nc2nc(-c3ccc(Cl)cc3)nc(C(Cl)(Cl)Cl)n2)n1`, the growth is 61.6% in test [1]; 97.1% in test [2]; 89.3% in test [3]; 78.6% in test [4]; 59.4% in test [5]; 79.1% in test [6]. In addition, the growth in test [7] is 70%; in test [8], 79.6%.
Consider `Cn1cc(-c2csc(-c3cn(C(=O)OC(C)(C)C)c4ccccc34)n2)c2cccnc21`, for which the growth was 43.4% in test [1]; 60.3% in test [2]; 11.4% in test [3]; 36.1% in test [4]; 53.6% in test [5]; 56% in test [6]. Besides, the growth is 65.5% in test [7] and 38.5% in test [8].
For the molecule `CN1CCN(c2ccc3nc(-c4[nH]ncc4Nc4ncnc5c4OCCCN5)[nH]c3c2)CC1`, the growth in test [1] was -27.4% (active); in test [2], -74.2% (active); in test [3], -80.1% (active); in test [4], -58.1% (active); in test [5] it was -57.2% (active); in test [6], -11.8% (active). The growth in test [7] was -84.2% (active); in test [8] it was -72.7% (active).
Regarding `Cc1nn(-c2ccc(Br)cc2)c2nc3[nH]c(=O)[nH]c(=O)c3nc12`, the growth in test [1] is 102%; in test [2] it was 94.2%; in test [3] it was 99.1%; in test [4], 103%; in test [5], 93.4%; in test [6], 98.3%. Also, the values for the growth in test [7] and in test [8] were 114% and 103%, respectively.
For the molecule `C#CCN=C[C@]12CC[C@@H](C(=C)C)[C@@H]1[C@H]1CC[C@@H]3[C@@]4(C)CCC(=O)C(C)(C)[C@@H]4CC[C@@]3(C)[C@]1(C)CC2`, the growth in test [1] was 37%; in test [2], 48.3%; in test [3], 72.4%; in test [4], 65.3%; in test [5], 42.5%; in test [6] it was 26.8%. Also, the growth was 78.1% in test [7] and 61% in test [8].
Turning to `O=C(NCN1C(=O)c2cccc3cccc(c23)C1=O)N1CCC(Cc2ccccc2)CC1`, the growth in test [1] is 88%; in test [2], 98.4%; in test [3], 104%; in test [4], 100%; in test [5], 87.5%; in test [6], 87%. The growth was 109% in test [7] and 99.4% in test [8].
As to `C=C1C(=O)O[C@H]2[C@H]1CC/C(Cn1cc(-c3ccc(OC)cc3)nn1)=C\CC[C@@]1(C)O[C@@H]21`, the growth in test [1] is -71% (active); in test [2], 50%; in test [3] it was -26.9% (active); in test [4], -50.2% (active); in test [5] it was -41.3% (active); in test [6] it was -83.6% (active). The values for the growth in test [7] and in test [8] were 2.05% (active) and 65.5%, respectively.
On to `C=C(C)[C@@H]1CC[C@]2(C=O)CC[C@]3(C)[C@H](CC[C@@H]4[C@@]5(C)C/C(=C/c6cccnc6)C(=O)C(C)(C)[C@@H]5CC[C@]43C)[C@@H]12`, for which the growth in test [1] was 31.9%; in test [2] it was 75.6%; in test [3], 95.3%; in test [4], 76.2%; in test [5], 40.5%; in test [6] it was 43.8%. In addition, the values for the growth in test [7] and in test [8] were 99% and 78.3%, respectively.
`Nc1ncnc2nc(Br)[nH]c12`: the growth was 89.4% in test [1]; 95.6% in test [2]; 104% in test [3]; 106% in test [4]; 99.9% in test [5]; 92.4% in test [6]. For the same molecule, the growth in test [7] is 109%; in test [8] it was 102%.
For `CC(C)=CCC/C(C)=C/CC/C(C)=C/CSC[C@H](NC(=O)CCCCCN1CCN(C)CC1)C(=O)NC1CCCCCC1`, the growth was 36.9% in test [1]; 90.5% in test [2]; 50.2% in test [3]; -22.1% (active) in test [4]; 7.39% (active) in test [5]; -61% (active) in test [6]. The growth is 19.3% in test [7] and 66.1% in test [8].

Values taken from PubChem BioAssay (NCI).
